The results in this text go back to publication PMC11006913.

What all share (test): PBM; 200 nM protein, PBS
What all share (details): dsDNA, one strand shown

Assay [1] addresses HOXC10 (Homo sapiens, UniProt Q9NYD6 254-340).
For assay [2], the target named is HOXA7 (Homo sapiens, UniProt P31268 116-202).
The target of assay [3] is HOXA7 (Homo sapiens, UniProt P31268 116-202, W177C).
In the next assay the target is T1, NKX2-4 (Homo sapiens, UniProt Q9H2Z4 175-261, T231S).
T1 sequence: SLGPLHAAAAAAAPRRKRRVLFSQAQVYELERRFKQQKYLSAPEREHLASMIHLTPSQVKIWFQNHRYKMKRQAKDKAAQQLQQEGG

Assay [4] concerns the target HOXD13 (Homo sapiens, UniProt P35453 263-343, T313R).
For assay [5], the target named is HOXD13 (Homo sapiens, UniProt P35453 263-343).
HOXD13 (Homo sapiens, UniProt P35453 263-343), sequence (P35453 263-343): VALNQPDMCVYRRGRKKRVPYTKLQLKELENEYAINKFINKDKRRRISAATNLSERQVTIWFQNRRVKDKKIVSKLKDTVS
Assay [6] concerns the target ALX4 (Homo sapiens, UniProt Q9H161 200-286).
The target in assay [7] is ALX4 (Homo sapiens, UniProt Q9H161 200-286, Q225E).
ALX4 (Homo sapiens, UniProt Q9H161 200-286, Q225E), sequence (Q9H161 200-286 Q225E): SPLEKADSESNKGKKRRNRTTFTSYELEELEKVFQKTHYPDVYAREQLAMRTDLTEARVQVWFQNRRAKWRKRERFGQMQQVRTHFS
Assay [8] deals with HOXC10 (Homo sapiens, UniProt Q9NYD6 254-340, K271E).
HOXC10 (Homo sapiens, UniProt Q9NYD6 254-340, K271E), sequence (Q9NYD6 254-340 K271E): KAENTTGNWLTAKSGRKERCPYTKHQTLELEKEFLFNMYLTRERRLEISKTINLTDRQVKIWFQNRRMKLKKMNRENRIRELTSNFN
In assay [9] the target is HOXA2 (Homo sapiens, UniProt O43364 129-215, R185T).
HOXA2 (Homo sapiens, UniProt O43364 129-215, R185T), sequence (O43364 129-215 R185T): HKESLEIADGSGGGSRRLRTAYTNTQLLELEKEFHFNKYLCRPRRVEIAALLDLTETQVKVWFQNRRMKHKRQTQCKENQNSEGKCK
Assay [10] addresses HOXA2 (Homo sapiens, UniProt O43364 129-215, R185K).
Assay [11] deals with VAX1 (Homo sapiens, UniProt Q5SQQ9 86-172).
VAX1 (Homo sapiens, UniProt Q5SQQ9 86-172), sequence (Q5SQQ9 86-172): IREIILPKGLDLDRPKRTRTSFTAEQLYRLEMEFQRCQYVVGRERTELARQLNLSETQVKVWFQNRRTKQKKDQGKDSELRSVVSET
Assay [12] deals with VAX1 (Homo sapiens, UniProt Q5SQQ9 86-172, T142I).
VAX1 (Homo sapiens, UniProt Q5SQQ9 86-172, T142I), sequence (Q5SQQ9 86-172 T142I): as the sequence (Q5SQQ9 86-172) above, with T57I counted along it
Assay [13] has as its target HOXA2 (Homo sapiens, UniProt O43364 129-215, Y150S).
Assay [14] deals with HOXA2 (Homo sapiens, UniProt O43364 129-215).
HOXA2 (Homo sapiens, UniProt O43364 129-215), sequence (O43364 129-215): as the sequence (O43364 129-215 R185T) above, with T57R counted along it
Assay [15] has as its target VAX1 (Homo sapiens, UniProt Q5SQQ9 86-172, K157R).
Assay [16] has as its target MSX2 (Homo sapiens, UniProt P35548 130-214, R199I).
The target in assay [17] is MSX2 (Homo sapiens, UniProt P35548 130-214).
MSX2 (Homo sapiens, UniProt P35548 130-214), sequence (P35548 130-214): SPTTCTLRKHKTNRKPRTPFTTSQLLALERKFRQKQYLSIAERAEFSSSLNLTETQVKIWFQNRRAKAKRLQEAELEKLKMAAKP
Assay [18] has as its target MSX2 (Homo sapiens, UniProt P35548 130-214, F161Y).
Assay [19] has as its target PROP1 (Homo sapiens, UniProt O75360 56-141).
Assay [20] addresses PROP1 (Homo sapiens, UniProt O75360 56-141, R99H).
The target in assay [21] is PROP1 (Homo sapiens, UniProt O75360 56-141, F88S).
PROP1 (Homo sapiens, UniProt O75360 56-141, F88S), sequence (O75360 56-141 F88S): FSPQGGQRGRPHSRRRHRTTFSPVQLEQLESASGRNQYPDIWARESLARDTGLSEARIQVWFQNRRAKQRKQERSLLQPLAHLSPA
Assay [22] has as its target T2, PAX4 (Homo sapiens, UniProt O43316 9-242, R200K).
T2 sequence: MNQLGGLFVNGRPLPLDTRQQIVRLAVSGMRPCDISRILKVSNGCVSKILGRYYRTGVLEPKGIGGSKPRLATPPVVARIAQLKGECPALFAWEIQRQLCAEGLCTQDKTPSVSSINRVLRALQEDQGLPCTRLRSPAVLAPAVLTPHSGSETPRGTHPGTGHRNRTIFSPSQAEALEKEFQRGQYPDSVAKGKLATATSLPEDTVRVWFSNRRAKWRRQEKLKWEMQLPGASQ

Assay [23] concerns the target T3, PAX4 (Homo sapiens, UniProt O43316 9-242, R227W).
T3 sequence: T2 sequence with K192R, R219W

The next assay deals with CRX (Homo sapiens, UniProt O43186 26-111, R41L).
CRX, sequence (O43186 26-111 R41L): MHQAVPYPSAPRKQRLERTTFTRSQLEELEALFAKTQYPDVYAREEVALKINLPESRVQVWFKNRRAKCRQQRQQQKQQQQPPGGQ

Changes are numbered by the printed parent chain.

HOXA7 (Homo sapiens, UniProt P31268 116-202, W177C), sequence (P31268 116-202 W177C): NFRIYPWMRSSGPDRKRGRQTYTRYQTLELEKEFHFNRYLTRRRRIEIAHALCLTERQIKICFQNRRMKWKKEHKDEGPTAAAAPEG
HOXC10 (Homo sapiens, UniProt Q9NYD6 254-340), sequence (Q9NYD6 254-340): as the sequence (Q9NYD6 254-340 K271E) above, with E18K counted along it
HOXA2 (Homo sapiens, UniProt O43364 129-215, Y150S), sequence (O43364 129-215 Y150S): as the sequence (O43364 129-215 R185T) above, with Y22S, T57R counted along it
HOXA2 (Homo sapiens, UniProt O43364 129-215, R185K), sequence (O43364 129-215 R185K): as the sequence (O43364 129-215 R185T) above, with T57K counted along it
HOXA7 (Homo sapiens, UniProt P31268 116-202), sequence (P31268 116-202): as the sequence (P31268 116-202 W177C) above, with C62W counted along it
MSX2 (Homo sapiens, UniProt P35548 130-214, R199I), sequence (P35548 130-214 R199I): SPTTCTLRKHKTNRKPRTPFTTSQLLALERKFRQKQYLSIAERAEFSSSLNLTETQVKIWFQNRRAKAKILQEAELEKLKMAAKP
HOXD13 (Homo sapiens, UniProt P35453 263-343, T313R), sequence (P35453 263-343 T313R): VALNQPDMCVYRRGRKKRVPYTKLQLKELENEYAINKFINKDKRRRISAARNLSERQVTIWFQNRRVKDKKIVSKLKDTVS
PROP1 (Homo sapiens, UniProt O75360 56-141, R99H), sequence (O75360 56-141 R99H): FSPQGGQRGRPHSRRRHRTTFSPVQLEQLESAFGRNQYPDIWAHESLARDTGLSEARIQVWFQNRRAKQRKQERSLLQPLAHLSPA
VAX1 (Homo sapiens, UniProt Q5SQQ9 86-172, K157R), sequence (Q5SQQ9 86-172 K157R): as the sequence (Q5SQQ9 86-172) above, with K72R counted along it
PROP1 (Homo sapiens, UniProt O75360 56-141), sequence (O75360 56-141): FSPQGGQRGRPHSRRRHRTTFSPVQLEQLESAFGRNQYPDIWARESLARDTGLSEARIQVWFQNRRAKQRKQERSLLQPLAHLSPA
MSX2 (Homo sapiens, UniProt P35548 130-214, F161Y), sequence (P35548 130-214 F161Y): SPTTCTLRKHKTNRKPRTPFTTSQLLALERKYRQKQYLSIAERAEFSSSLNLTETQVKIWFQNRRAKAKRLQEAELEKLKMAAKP
ALX4 (Homo sapiens, UniProt Q9H161 200-286), sequence (Q9H161 200-286): as the sequence (Q9H161 200-286 Q225E) above, with E26Q counted along it

With TGTTACAA, the binding signal with HOXC10 [1] is 10.6 upbm affinity estimate (log intensity, higher = more binding, comparable within an allelic series).

In the case of CCTTCGAC, the binding signal with HOXA7 [2] was 8.4 upbm affinity estimate (log intensity, higher = more binding, comparable within an allelic series); with HOXA7 [3], 8.45 upbm affinity estimate (log intensity, higher = more binding, comparable within an allelic series).

On to CATTTACA, for which the binding signal with HOXA7 [2] is 9.74 upbm affinity estimate (log intensity, higher = more binding, comparable within an allelic series); with HOXA7 [3] it was 8.8 upbm affinity estimate (log intensity, higher = more binding, comparable within an allelic series).

Turning to AACAATCA, the binding signal in the assay with HOXC10 [1] is 10.9 upbm affinity estimate (log intensity, higher = more binding, comparable within an allelic series).

ATTCGTAA: the binding signal with HOXC10 [1] was 10.8 upbm affinity estimate (log intensity, higher = more binding, comparable within an allelic series).

For the sequence AGGAGCCT, the binding signal was 8.33 upbm affinity estimate (log intensity, higher = more binding, comparable within an allelic series) in the assay with HOXA7 [2] and 8.35 upbm affinity estimate (log intensity, higher = more binding, comparable within an allelic series) in the assay with HOXA7 [3].

On to AGCAGAAG, for which the binding signal was 8.46 upbm affinity estimate (log intensity, higher = more binding, comparable within an allelic series) with HOXA7 [2] and 8.54 upbm affinity estimate (log intensity, higher = more binding, comparable within an allelic series) in the assay with HOXA7 [3].

Take AGTAGTTA: the binding signal was 10 upbm affinity estimate (log intensity, higher = more binding, comparable within an allelic series) in the assay with HOXA7 [2] and 8.75 upbm affinity estimate (log intensity, higher = more binding, comparable within an allelic series) in the assay with HOXA7 [3].

In the case of AAGCGGCG, the binding signal is 8.49 upbm affinity estimate (log intensity, higher = more binding, comparable within an allelic series) with HOXA7 [2] and 8.33 upbm affinity estimate (log intensity, higher = more binding, comparable within an allelic series) with HOXA7 [3].

Take GTACTTTA: the binding signal with NKX2-4 is 12.8 upbm affinity estimate (log intensity, higher = more binding, comparable within an allelic series).

Take CAATATGG: the binding signal with HOXC10 [1] was 10.7 upbm affinity estimate (log intensity, higher = more binding, comparable within an allelic series); with HOXD13 [4], 10 upbm affinity estimate (log intensity, higher = more binding, comparable within an allelic series); in the assay with HOXD13 [5], 10.5 upbm affinity estimate (log intensity, higher = more binding, comparable within an allelic series).

With ATGCATAA, the binding signal in the assay with HOXC10 [1] is 11.2 upbm affinity estimate (log intensity, higher = more binding, comparable within an allelic series); with ALX4 [6], 10.3 upbm affinity estimate (log intensity, higher = more binding, comparable within an allelic series); with ALX4 [7], 9.57 upbm affinity estimate (log intensity, higher = more binding, comparable within an allelic series); in the assay with HOXC10 [8], 10.9 upbm affinity estimate (log intensity, higher = more binding, comparable within an allelic series).

Take ATGCCATA: the binding signal with HOXC10 [1] is 11 upbm affinity estimate (log intensity, higher = more binding, comparable within an allelic series).

In the case of GGCACGCC, the binding signal with HOXC10 [1] was 10 upbm affinity estimate (log intensity, higher = more binding, comparable within an allelic series); with HOXA2 [9] it was 6.97 upbm affinity estimate (log intensity, higher = more binding, comparable within an allelic series); with HOXA2 [10], 10.1 upbm affinity estimate (log intensity, higher = more binding, comparable within an allelic series); in the assay with HOXC10 [8] it was 10 upbm affinity estimate (log intensity, higher = more binding, comparable within an allelic series); in the assay with VAX1 [11], 6.93 upbm affinity estimate (log intensity, higher = more binding, comparable within an allelic series); with VAX1 [12], 7.04 upbm affinity estimate (log intensity, higher = more binding, comparable within an allelic series). Moreover, the binding signal with HOXA2 [13] is 10.3 upbm affinity estimate (log intensity, higher = more binding, comparable within an allelic series); with HOXA2 [14], 7.03 upbm affinity estimate (log intensity, higher = more binding, comparable within an allelic series); with VAX1 [15], 6.97 upbm affinity estimate (log intensity, higher = more binding, comparable within an allelic series).

Regarding ACCAATAC, the binding signal with HOXC10 [1] is 10.6 upbm affinity estimate (log intensity, higher = more binding, comparable within an allelic series).

For GCCCGCAC, the binding signal is 10.1 upbm affinity estimate (log intensity, higher = more binding, comparable within an allelic series) with HOXC10 [1]; 7.43 upbm affinity estimate (log intensity, higher = more binding, comparable within an allelic series) with HOXA2 [9]; 9.56 upbm affinity estimate (log intensity, higher = more binding, comparable within an allelic series) with MSX2 [16]; 10.2 upbm affinity estimate (log intensity, higher = more binding, comparable within an allelic series) in the assay with HOXA2 [10]; 9.97 upbm affinity estimate (log intensity, higher = more binding, comparable within an allelic series) with HOXC10 [8]; 9.65 upbm affinity estimate (log intensity, higher = more binding, comparable within an allelic series) with MSX2 [17]. Also, the binding signal in the assay with MSX2 [18] was 9.65 upbm affinity estimate (log intensity, higher = more binding, comparable within an allelic series); with HOXA2 [13], 10.4 upbm affinity estimate (log intensity, higher = more binding, comparable within an allelic series); with HOXA2 [14], 7.36 upbm affinity estimate (log intensity, higher = more binding, comparable within an allelic series).

On to CTGCCCCC, for which the binding signal is 9.96 upbm affinity estimate (log intensity, higher = more binding, comparable within an allelic series) in the assay with HOXC10 [1]; 6.91 upbm affinity estimate (log intensity, higher = more binding, comparable within an allelic series) in the assay with HOXA2 [9]; 9.95 upbm affinity estimate (log intensity, higher = more binding, comparable within an allelic series) with HOXA2 [10]; 9.97 upbm affinity estimate (log intensity, higher = more binding, comparable within an allelic series) with HOXC10 [8]; 6.68 upbm affinity estimate (log intensity, higher = more binding, comparable within an allelic series) in the assay with PROP1 [19]; 6.59 upbm affinity estimate (log intensity, higher = more binding, comparable within an allelic series) with PROP1 [20]. In addition, the binding signal in the assay with PROP1 [21] is 6.14 upbm affinity estimate (log intensity, higher = more binding, comparable within an allelic series); with HOXA2 [13] it was 10.3 upbm affinity estimate (log intensity, higher = more binding, comparable within an allelic series); with HOXA2 [14], 7.21 upbm affinity estimate (log intensity, higher = more binding, comparable within an allelic series).

Consider TAATACGA, for which the binding signal with HOXC10 [1] is 11 upbm affinity estimate (log intensity, higher = more binding, comparable within an allelic series); in the assay with PAX4 [22], 11.6 upbm affinity estimate (log intensity, higher = more binding, comparable within an allelic series); with PAX4 [23], 10.9 upbm affinity estimate (log intensity, higher = more binding, comparable within an allelic series); with CRX, 10.4 upbm affinity estimate (log intensity, higher = more binding, comparable within an allelic series).
